# According to PubChem BioAssay AID1619 (SRMLSC, 2009):
# Hit rate of the full screen: of about 220,000 compounds, about 830 (0.38%) were called active. Only a sample is shown. Measured potencies and affinities stand elsewhere. Unmarked numbers belong to inactive results.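 Rule for the calls: active = compound inhibiting the enzyme by more than half at any dose during confirmatory dose-response retesting; inconclusive = strong single-dose inhibitors picked by rank but not retested; inactive = the rest.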
# Target: Leucine aminopeptidase (Plasmodium falciparum (isolate 3D7)) (UniProt Q8IL11)
# Experiment: P. falciparum M17LAP inhibitors, primary screen, biochemical, fluorogenic H-Leu-NHMec substrate, 1536-well (AID 1619);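 note: plate controls were full reaction with DMSO carrier for no effect and no enzyme background for full effect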
# Conditions: recombinant M17LAP, H-Leu-NHMec fluorogenic kinetic assay; at 30 µM; stronger effect = higher value
# Chain of Leucine aminopeptidase (Plasmodium falciparum (isolate 3D7)) (Q8IL11 whole entry, looked up): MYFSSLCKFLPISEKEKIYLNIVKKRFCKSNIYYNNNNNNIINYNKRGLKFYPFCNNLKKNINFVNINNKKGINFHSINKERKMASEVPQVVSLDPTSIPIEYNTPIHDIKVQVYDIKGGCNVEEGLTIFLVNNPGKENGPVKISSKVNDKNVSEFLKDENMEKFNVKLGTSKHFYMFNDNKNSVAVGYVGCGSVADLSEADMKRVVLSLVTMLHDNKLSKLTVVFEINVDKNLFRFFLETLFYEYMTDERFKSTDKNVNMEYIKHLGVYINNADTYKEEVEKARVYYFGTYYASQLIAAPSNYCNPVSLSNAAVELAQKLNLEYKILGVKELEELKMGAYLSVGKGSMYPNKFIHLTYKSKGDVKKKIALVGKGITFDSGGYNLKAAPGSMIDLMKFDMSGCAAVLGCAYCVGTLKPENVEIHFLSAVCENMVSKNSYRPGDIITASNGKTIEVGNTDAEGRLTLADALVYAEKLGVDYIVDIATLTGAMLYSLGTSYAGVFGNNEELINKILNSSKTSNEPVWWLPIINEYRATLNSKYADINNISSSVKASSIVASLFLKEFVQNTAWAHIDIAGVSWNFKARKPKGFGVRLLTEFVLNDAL
row,Structure (SMILES),inhibition [%]
1,Cc1ccc(NC(=O)c2cc(NC(=O)c3ccccc3C(=O)O)ccc2N2CCCCC2)cc1,-63
2,O=C(O)CCC(=O)Nc1ccc(N2CCCCC2)c(C(=O)O)c1,10.6
3,C/C(=N\NC(N)=S)C1(C)CC2(CC(C)(C)OC2=O)C(=O)O1 (stereo not drawn),-1.04
4,Nc1nc(SCC(=O)N2N=C3/C(=C/c4ccco4)CCCC3C2c2ccco2)n[nH]1 (stereo not drawn),9.23
5,O=C(CSc1nccc(=O)[nH]1)N1N=C2/C(=C/c3ccco3)CCCC2C1c1ccco1 (stereo not drawn),13.7
6,COc1c(Cl)cc(-c2noc(C)c2C(=O)NCc2ccc3c(c2)OCO3)cc1Cl,2.83
7,Cc1ccnc(NC(=O)C2CCC(CNc3c(N4CCCC4)c(=O)c3=O)CC2)c1 (stereo not drawn),15.6
8,CC(C)Nc1nnc(SC(C)C(=O)Nc2ccc(Cl)cn2)s1 (stereo not drawn),5.71
9,COC(=O)N/N=C/c1ccc(OC(=O)/C=C/c2ccco2)cc1,-6.97
10,CCOc1cccc2sc(N(CCN(CC)CC)C(=O)c3cccc([N+](=O)[O-])c3)nc12,3.1
11,COc1cc(NS(=O)(=O)c2ccc(NC(C)=O)cc2)nc(OC)n1,-0.66
12,O=C(CSC1=NCCS1)Nc1ccc(S(=O)(=O)NC2CCCCC2)cc1,8.51
13,O=C(COC(=O)c1n[nH]c2ccccc12)c1cc(F)ccc1F,3.93
14,COC(=O)c1cc(NC(C)=O)ccc1N1CCOCC1,8.76
15,CC(C)(C)c1ccc(C2C(C#N)=C(N)Oc3n[nH]c(-c4cccnc4)c32)cc1 (stereo not drawn),3.44
16,Cc1ccc(Cn2ccc(NC(=O)c3cc4nc5c(c(C(F)(F)F)n4n3)CCc3ccccc3-5)n2)cc1,13.9
17,COc1ccc(CC(CC(=O)O)C(=O)NCc2ccccc2)cc1 (stereo not drawn),-4.42
18,COc1ccc(NC(=O)C(CC(=O)O)Cc2ccc(C)cc2)cc1 (stereo not drawn),53
19,COc1ccc(C(CC(=O)Nc2ccc(F)cc2)c2ccccc2)cc1 (stereo not drawn),-0.86
20,COc1ccc(OC)c(NC(=O)C(CC(=O)O)Cc2ccc(Cl)cc2)c1 (stereo not drawn),35.7
21,COc1ccc(NC(=O)C(Cc2ccccc2)n2cccc2)cc1 (stereo not drawn),-2.31
22,COc1ccc(NC(=O)C(CC(=O)O)C(C)c2ccccc2)cc1 (stereo not drawn),-2.5
23,CCOc1ccc(NC(=O)C(CC(=O)O)Cc2ccccc2)cc1 (stereo not drawn),1.68
24,COc1ccc(NC(=O)Cc2ccccc2)cc1,34.6
25,CCOC(=O)Nc1ccc2nc3n(c(=O)c2c1)CCCCC3,9.64

row,Structure (SMILES),inhibition [%]
1,COc1ccc2ccccc2c1CN1CCN(Cc2ccccc2)CC1,7.12
2,CN1CCN(c2cc(=O)n(Cc3ccc(F)cc3)c(=O)[nH]2)CC1,-0.83
3,COc1ccc(-c2nc(=S)[nH][nH]2)cc1OC,-3.54
4,O=C(O)CC(Cc1ccc(Cl)cc1)C(=O)Nc1ccc([N+](=O)[O-])cc1 (stereo not drawn),44.7
5,O=C(O)CC(NNC(=O)c1ccccc1)C(=O)Nc1ccc([N+](=O)[O-])cc1 (stereo not drawn),4.13
6,c1ccc(COc2ccc(CNCc3cccs3)cc2)cc1,0.61
7,Cc1cc(NC(=O)CSc2nnc(CNc3ccc(F)cc3)n2C2CCCCC2)no1,-6.09
8,COc1cc2nc(C3CCC3)nc(N3CCN(c4ccccc4OC)CC3)c2cc1OC,7.31
9,CCOc1c(Br)cc(CNC2CCCCCCC2)cc1OC,-3.96
10,COc1cc(CNc2ccc(N3CCOCC3)cc2)cc(Br)c1OC,-2.11
11,CCOc1c(Br)cc(CNc2ccc3c(c2)OCCO3)cc1OC,2.99
12,COc1cc(CO)cc(Br)c1OCC(=O)O,-4.17
13,CCOC(=O)c1nc(Nc2ccc(C(=O)O)cc2)c2ccccc2n1,23.8
14,CCOc1ccc(N2C(=O)/C(=C/c3ccccc3)N=C2SC)cc1,2.97
15,COC1=C(OC)C(=O)C(CCCCCCCCCCO)=C(C)C1=O,-2.37
16,CS(=O)(=O)N(CC(=O)NC1CCCCC1)Cc1ccc(Cl)cc1,4.5
17,CC(C)NC(=O)CN1C(=O)c2ccccc2S1(=O)=O,7.45
18,CN(c1cccc(NC(=O)CN2C(=O)c3ccccc3S2(=O)=O)c1)S(C)(=O)=O,51.6
19,O=C(CCN1C(=O)c2ccccc2S1(=O)=O)Nc1ccccc1,6.82
20,O=C(CN1C(=O)c2ccccc2S1(=O)=O)NC1CCCC1,33.2
21,O=C(CN1C(=O)c2ccccc2S1(=O)=O)NC1CCCCCC1,5.61
22,O=C(CN1c2cccc3cccc(c23)S1(=O)=O)Nc1ccccc1,2.82
23,O=C(CN1C(=O)c2ccccc2S1(=O)=O)Nc1cccnc1,27.9
24,COc1ccc(NC(=O)CN2c3cccc4cccc(c34)S2(=O)=O)c(OC)c1,13.8
25,COc1ccc(NS(=O)(=O)c2cccc(C(=O)N/N=C/c3ccc4c(c3)OCCO4)c2)cc1,6.63

row,Structure (SMILES),inhibition [%]
1,COc1ccccc1-c1noc(-c2cccnc2)n1,-3.7
2,CCOC(=O)c1[nH]c(C)c(C(=O)N2CCc3c([nH]c4ccccc34)C2c2ccccn2)c1C (stereo not drawn),-1.65
3,COC(=O)C(C(=O)NCC1CCCO1)C1CCCCCC1 (stereo not drawn),13.6
4,COC(=O)CSC(C)C(=O)Nc1nnc(C(C)C)s1 (stereo not drawn),-2.42
5,CC(C)c1nnc(NC(=O)CSc2nc3ccccc3s2)s1,-2.5
6,CCC(Sc1nc2ccccc2s1)C(=O)Nc1nnc(C)s1 (stereo not drawn),22.9
7,CCc1nnc(NC(=O)C(CC)c2ccccc2)s1 (stereo not drawn),-2.8
8,CCc1nnc(NC(=O)C(C)C)s1,-5.28
9,CCOC(=O)CSC(CC)C(=O)Nc1nnc(C(C)C)s1 (stereo not drawn),20.9
10,Cc1cc(-c2ccco2)n(CC(=O)NCCN(C)C)n1,-1.86
11,CCCCNC(=O)NC12CC3CC(CC(C3)C1)C2,3.38
12,S=C(Nc1ccccc1Cl)NC1CC2CCCC(C1)N2C1CC1 (stereo not drawn),19.9
13,COc1ccc(-c2nc3ccccc3[nH]2)cc1,12.5
14,COc1ccc(-c2noc(=O)[nH]2)cc1,-9.72
15,O=C(CCn1c(=O)oc2ccccc21)Nc1nccs1,0.79
16,Nc1cc(C2CCCC2)nn1-c1ccccc1,16.1
17,Cc1nn(CC(=O)NCCCN2CCOCC2)c(C)c1[N+](=O)[O-],3.72
18,COC(=O)NCc1cc2cc(Cl)ccc2[nH]1,8.05
19,O=S(=O)(N/N=C\C=C\c1ccccc1)c1ccc(Br)cc1,31.2
20,O=S(=O)(Nc1ccn(-c2ccccc2)n1)c1ccc(Br)cc1,21.4
21,Cc1ccc(C(=O)Nc2ccccc2C(=O)N2CC3(C)CC2CC(C)(C)C3)cc1 (stereo not drawn),-0.05
22,COc1ccc(C[C@H]2CN3C(=NC[C@@H]3C(C)C)N2C[C@H](C)NC(=O)c2ccc(C)c(Br)c2)cc1,-1.28
23,COc1ccc2c(c1OC)C(=O)OC2Nc1nc(-c2cc3cc([N+](=O)[O-])ccc3oc2=O)cs1 (stereo not drawn),42.4
24,COc1ccc2c(c1OC)C(=O)OC2Nc1nc(-c2cc3cc(Br)ccc3oc2=O)cs1 (stereo not drawn),-3.55
25,CSc1nsc(SC)c1CO,-0.7

row,Structure (SMILES),inhibition [%]
1,Cc1cccc(NC(=O)CSc2nc3nc(C)cc(C)c3c(=O)[nH]2)c1,15.8
2,CC(=O)Nc1c(O)nc(SCC(=O)Nc2ccc(C(C)=O)cc2)[nH]c1=O,21.4
3,CC(=O)Nc1c(O)nc(SCC(=O)Nc2c(C)cccc2C)[nH]c1=O,13.4
4,Cc1cccc(NC(=O)CSc2nc3c(c(=O)[nH]2)CCCC3)c1C,12.7
5,Cc1cccc(NC(=O)CSc2nc3c(c(=O)[nH]2)CCC3)c1C,49.7
6,Cc1cccc(NC(=O)CSc2nc(C)c(Cc3ccccc3)c(=O)[nH]2)c1,-0.73
7,S=c1[nH]ncn1/N=C/c1cccc(Oc2ccccc2)c1,13.2
8,Cc1ccc(CNc2ccc(S(=O)(=O)N3CCOCC3)cc2[N+](=O)[O-])cc1,-4.05
9,CCCC1C2C(=O)N(c3ccccc3)C(=O)C2ON1c1ccccc1 (stereo not drawn),-10.4
10,CCc1ccc(OC(=O)c2ccn(CC)n2)cc1,2.96
11,CCOC(=O)c1c(C)[nH]c(C)c1C(=O)COC(=O)c1ccc(O)cc1,0.26
12,Cc1ccc(NC(=O)c2ccccc2-c2ccccc2C(=O)O)cc1C,4.01
13,O=C(O)c1ccccc1-c1ccccc1C(=O)Nc1ccccc1,-2.4
14,O=C(CSc1nc2ccc(NC(=O)C3CCCCC3)cc2s1)NCC1CCCO1 (stereo not drawn),2.95
15,O=C(Nc1ccc(N2C(=O)C3CCCCC3C2=O)cc1Cl)c1cccs1 (stereo not drawn),-2.37
16,Cc1cc(C(=O)COC(=O)c2ccc[nH]c2=O)c(C)n1-c1ccccc1F,8.77
17,Cc1ccc(-n2c(C)cc(C(=O)COC(=O)c3c(C)noc3C)c2C)cc1,0.29
18,Cc1cc(C(=O)COC(=O)C2=NNC(=O)CC2)c(C)n1-c1ccccc1,7.43
19,Cc1cc(C(=O)COc2ccccc2C(N)=O)c(C)n1C1CC1,-2.25
20,COCCn1c(C)cc(C(=O)COC(=O)c2ccc[nH]c2=O)c1C,49.1
21,Cc1cc(C(=O)COC(=O)c2ccc[nH]c2=O)c(C)n1C,14.9
22,Cc1ccc(-n2c(C)cc(C(=O)COC(=O)C3=NNC(=O)CC3)c2C)cc1,30.1
23,Cc1cc(C(=O)COC(=O)c2ccc(O)cc2)c(C)n1CCc1ccc(F)cc1,13.2
